Source: PubChem (several laboratories)
HIF act = HIF pathway transcriptional activators, primary screen, cell-based, U2OS HRE-luciferase, luminescence | 0.32% of 300,000 active | U2OS HRE-luciferase reporter; normalized: DMSO 0%, desferrioxamine 100% | AID 1910, 2009 | activation, % at 7.5 µM (by protocol);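 active means mean activation of at least 10% of the iron chelator positive control signal, with at least half of replicates also reaching 10%; inconclusive means mean and replicate majority disagree about reaching 10%; inactive means mean and most replicates under 10%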
PolyA inh = polyadenylation inhibitors in yeast reporter cells, primary screen, luminescence, S. cerevisiae | AID 1875, 2009 | activity score, % at 12 µM | 0.02% of 300,000 active | S. cerevisiae SKY197-pL101 polyadenylation reporter, beta-gal luminescence; efflux-impaired pdr1/pdr3 knockout yeast; score 100 = 6 SD above DMSO;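 active means lowest replicate activity score at least 50, where 100 means six control SD above control mean; inconclusive means lowest score under 50 but half or more replicates reach 50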;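 further: yeast exposed to compound for 9 h at 30 °C; higher score means more reporter readthrough which indicates perturbed polyadenylation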
pCIP destab = p/CIP-EGFP fusion destabilizers, primary screen, fluorescence, F442A cells. 0.01% of 290,000 active. decrease of EGFP signal, % at 10 µM. 16 h;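 active means EGFP signal decrease of at least 30% at 10 µM or well 3 SD below plate mean, unless failing retest; inactive means the rest, including hits failing retest or dose response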
AHR activator = AHR activators, primary screen, cell-based, luminescence, luciferase reporter, human | Aryl hydrocarbon receptor (Homo sapiens), P35869 | AHR-responsive luciferase reporter cells | activation, % at 5 µM | 2.5% of 320,000 active | AID 2796, 2010; in the data active means activation above about 47%;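 further: 0% = vehicle wells and 100% = reference agonist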
Target sequence (P35869 whole entry, looked up): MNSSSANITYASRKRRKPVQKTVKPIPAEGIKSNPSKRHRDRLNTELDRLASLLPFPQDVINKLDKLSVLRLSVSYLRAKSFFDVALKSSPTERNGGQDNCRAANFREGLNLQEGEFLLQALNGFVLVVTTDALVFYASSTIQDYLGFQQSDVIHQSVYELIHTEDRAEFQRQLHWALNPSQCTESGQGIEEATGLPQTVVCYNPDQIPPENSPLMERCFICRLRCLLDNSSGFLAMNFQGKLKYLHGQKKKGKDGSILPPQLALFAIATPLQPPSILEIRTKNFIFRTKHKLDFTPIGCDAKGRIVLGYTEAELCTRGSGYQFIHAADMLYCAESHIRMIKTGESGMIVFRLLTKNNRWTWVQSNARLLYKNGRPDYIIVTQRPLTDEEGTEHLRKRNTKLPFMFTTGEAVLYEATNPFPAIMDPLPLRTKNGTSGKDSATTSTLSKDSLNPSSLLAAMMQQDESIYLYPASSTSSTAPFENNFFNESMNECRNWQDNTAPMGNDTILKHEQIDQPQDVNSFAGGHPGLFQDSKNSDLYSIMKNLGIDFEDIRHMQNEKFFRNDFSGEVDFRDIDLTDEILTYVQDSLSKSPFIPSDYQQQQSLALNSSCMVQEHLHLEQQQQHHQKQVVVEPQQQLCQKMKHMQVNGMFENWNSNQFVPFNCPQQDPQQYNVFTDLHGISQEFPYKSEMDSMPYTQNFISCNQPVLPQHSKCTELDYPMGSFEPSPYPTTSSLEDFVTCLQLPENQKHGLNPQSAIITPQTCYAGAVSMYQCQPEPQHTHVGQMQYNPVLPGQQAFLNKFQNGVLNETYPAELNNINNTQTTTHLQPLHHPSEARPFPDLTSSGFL
Platelet DG rel = inhibitors of platelet dense granule secretion, primary screen, cell-based, MLPCN, human platelets. human platelet-rich plasma, SFLLRN dense granule ATP release, luminescence. inhibition, %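 (compounds screened at 7.5 µM in platelet-rich plasma)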. 0.22% of 300,000 active;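 active means mean replicate score, as percent of positive control, at or above 50; inconclusive means mean below 50 but at least one replicate at or above 50; inactive means mean and every replicate below 50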
Active calls of the source: *; ? = inconclusive; . = not tested or not shown. Sampled rows, rich in hits. Any-hit rate of the full collection: about 2.8%.

SMILES | HIF act | PolyA inh | pCIP destab | AHR activator | Platelet DG rel
O=C(CNc1ccc2c(c1)OCO2)N/N=C\c1ccccc1Cl | 3 | 9 | -9 | 81* | -4
O=C(C1=C[C@@H](C2CC2)C[C@@H](OCCCCO)O1)N1CCN(Cc2ccc3c(c2)OCO3)CC1 | 40* | 3 | -26 | 1 | 2
O=C1C=C(c2cccc(CO)c2)C[C@@H](c2ccc3c(c2)OCO3)C1 | . | . | . | 73* | .
Cc1cc(-n2c(SCC(=O)Nc3ccc(Br)cc3)nc3n[nH]c(C)c3c2=N)ccc1Cl | -3 | -10 | 0 | 17 | 2
CN1CCN(C(=O)/C(=C/c2cn(C)c3ccccc23)NC(=O)c2ccccc2)CC1 | 0 | 1 | 12 | 50* | 11
COc1ccc(C(=O)CSC2=C(C#N)C3(CCCCC3)C(C#N)=C(N)N2)cc1 | 0 | -8 | 0 | 52* | 7
CCOC(=O)C1=C(C)NC(C)=C(C(=O)OCC)C1C(=O)OCC(=O)N(C)Cc1ccccc1 | . | . | . | 2 | .
COc1ccccc1C(=O)CSc1nccn1C | 1 | 7 | -7 | 2 | 1
COc1ccc(C(NC(C)=O)c2cc(Cl)c3cccnc3c2O)cc1 (stereo unspecified) | 8 | -18 | -5 | 0 | 0
COc1cc(-c2ccccc2)nc2ccccc12 | 0 | -20 | -6 | 48* | .
Cn1cc([N+](=O)[O-])c(C(=O)Nc2ccn(Cc3c(F)c(F)cc(F)c3F)n2)n1 | 0 | 4 | -13 | 2 | 14
Cc1cc(NC(=O)CSc2nnnn2-c2ccccc2)no1 | 0 | -4 | -5 | 3 | -4
COC(=O)[C@H](CC(C)C)NC(=O)N1CCC(C)CC1 | 0 | 21 | -2 | -2 | -4
CCCS(=O)(=O)c1cnc(C2COc3ccccc3O2)nc1N (stereo unspecified) | -1 | -19 | -6 | -8 | 66*
COc1ccc(Cl)cc1C(=O)NNC(=O)CNC(=O)c1ccc(C)s1 | . | . | . | 23 | .
CSc1ccc(/C=C/C(=O)N2CCN(c3ccccn3)CC2)cc1 | 1 | -4 | -9 | 24 | -3
CCCS(=O)(=O)n1nc(-c2ccc(Br)cc2)cc1N | 1 | 16 | 2 | 58* | -43
Cc1c(C(=O)Nc2ccncc2)oc2ccccc12 | 1 | 13 | -6 | 25 | 1
Oc1c(C(Nc2ccccn2)c2ccccn2)ccc2cccnc12 (stereo unspecified) | 14* | 0 | -3 | 24 | 1
O=[N+]([O-])c1cccc(S(=O)(=O)/N=C(/Nc2ccccc2)c2ccccc2)c1 | . | . | . | 0 | .
CC1(c2ccccc2)NC(=O)N(CC(=O)Nc2ccccc2C(=O)N2CCCCC2)C1=O (stereo unspecified) | 0 | -3 | . | -2 | -3
COc1cc(=O)[nH]c(SCC(=O)Nc2nc3c(s2)CCCC3)n1 | -2 | -3 | -14 | 1 | -17
CC(C)c1nnc(NC(=O)c2cccs2)s1 | 2 | 15 | 8 | 53* | 1
C(#Cc1c(-c2ccsc2)sc2ccccc12)c1ccsc1 | . | . | . | 72* | .
Cc1cc(/C=C2\NC(=O)NC2=O)c(C)n1-c1cccnc1 | 0 | -9 | 1 | 100* | 6
SMILES | HIF act | PolyA inh | pCIP destab | AHR activator | Platelet DG rel
CCOc1ccccc1N(CC(=O)N/N=C/c1cc(Br)ccc1OC)S(C)(=O)=O | 26* | -10 | -3 | 34 | 2
O=C(CN1CCOCC1)Nc1ccc([N+](=O)[O-])cc1 | -22 | 18 | 18 | -2 | 2
COc1ccc(OC)c(NC(=O)CC2Oc3ccccc3NC2=O)c1 (stereo unspecified) | 3 | 8 | -6 | 14 | -1
COc1cccc(OCC(O)CNC(=O)c2oc3ccc(C)cc3c2C)c1 (stereo unspecified) | 0 | -4 | 7 | 28 | 2
CC(=O)N1c2ccc(S(=O)(=O)NCC3CCC(C(=O)Nc4cccc(C)n4)CC3)cc2CC1C (stereo unspecified) | 0 | 0 | -11 | 1 | -2
COCCOC(=O)N/C=C\c1nc2ccccc2c(=O)[nH]1 | 1 | 0 | -8 | 55* | -16
Cn1cc(/C=N/NC(=O)c2ccccc2O)c2ccccc21 | 0 | -10 | 8 | 38 | 2
CCSc1ncc(/C=N/Nc2ccc(F)cc2)n1C | 0 | -23 | 2 | 77* | -2
Cc1csc2ncc(C(=O)Nc3ccc(C(F)(F)F)cc3)c(=O)n12 | 0 | 9 | 7 | 58* | -18
